This is part of a sample that, as a whole, favours compounds with a hit. Of some 79,000 tested, about 15% had one in any assay. A number with no mark means an inactive call. Calls of active or inactive are those of the source. Cut-off read from the data, not from the text of the source: active = growth inhibition above about 70%; inactive = the rest.
Tests used:
[1] = NCI Yeast Anticancer Drug Screen. Data for the rad50 strain (AID 155);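 note: 0% = growth of vehicle-only cultures of the same strain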; details: S. cerevisiae rad50 strain growth inhibition, hits give high values
Summary of the method: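 Growth of the mutant yeast was measured after compound exposure and referenced to vehicle-treated cultures.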

[2] = NCI Yeast Anticancer Drug Screen. Data for the mec2-1 strain (AID 157); details: S. cerevisiae mec2-1 strain, hits give high values
Summary of the method: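 Compounds were applied to mec2-1 yeast cells. Their growth was then compared with that of vehicle-treated cultures to give growth inhibition.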

[3] = NCI Yeast Anticancer Drug Screen. Data for the sgs1 mgt1 strain (AID 161);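 note: 0% = growth of cultures given vehicle only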; details: S. cerevisiae sgs1 mgt1 strain, hits give high values
Summary of the method: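 Compounds are added to genetically altered yeast, and growth is compared with cultures given vehicle alone to give percent inhibition.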

[4] = NCI Yeast Anticancer Drug Screen. Data for the cln2 rad14 strain (AID 165);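 note: 0% = growth equal to vehicle treated cultures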; details: S. cerevisiae cln2 rad14 strain, hits give high values
Summary of the method: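 Strain: cln2 rad14 yeast, altered in cell cycle control and DNA damage repair. Read-out: growth inhibition vs vehicle.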

[5] = NCI Yeast Anticancer Drug Screen. Data for the bub3 strain (AID 167); details: S. cerevisiae bub3 mutant strain, hits give high values
Summary of the method: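 Whole-cell yeast assay. The mutant strain was incubated with compounds, and growth inhibition was determined by comparison with vehicle-treated cells.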

[6] = NCI Yeast Anticancer Drug Screen. Data for the mlh1 rad18 strain (AID 175); details: S. cerevisiae mlh1 rad18 strain growth inhibition, hits give high values
Summary of the method: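 A repair-deficient yeast strain is exposed to test compound, and growth is scored relative to vehicle-treated controls.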

[7] = at 5.0 µM (retest, dose inferred, filed as 0.5)
[8] = at 50.0 µM (retest, dose inferred, filed as 5.0)

SMILES | growth inhibition [1, 7] | growth inhibition [1, 8] | growth inhibition ([1]; at 50.0 µM) | growth inhibition [2, 7] | growth inhibition [2, 8] | growth inhibition ([2]; at 50.0 µM) | growth inhibition [3, 7] | growth inhibition [3, 8] | growth inhibition ([3]; at 50.0 µM) | growth inhibition [4, 7] | growth inhibition [4, 8] | growth inhibition ([4]; at 50.0 µM) | growth inhibition [5, 7] | growth inhibition [5, 8] | growth inhibition ([5]; at 50.0 µM) | growth inhibition [6, 7] | growth inhibition [6, 8] | growth inhibition ([6]; at 50.0 µM)
NC(CSSCC(N)=NCCCCCSC12CC3CC(CC(C3)C1)C2)=NCCCCCSC12CC3CC(CC(C3)C1)C2 | -2% | 22% | 99.2% (active) | 1% | 11% | 99.6% (active) | 1% | 12% | 99.5% (active) | 3% | 2% | 98.8% (active) | 5% | 15% | 98.7% (active) | 0% | 16% | 99.3% (active)
O=C(/C(O)=C(\O)C(=O)N(C1CCCCC1)C1CCCCC1)N(C1CCCCC1)C1CCCCC1 | 25% | 93% (active) | 96.9% (active) | -2% | 89% (active) | 98.2% (active) | 20% | 87% (active) | 96.8% (active) | -4% | 66% | 79.7% (active) | 4% | 95% (active) | 95.5% (active) | 14% | 86% (active) | 97.8% (active)
CN(C)N=Nc1ccc2[nH]c(=O)[nH]c2c1 | 16% | 18% | 53% | 5% | 9% | 38.8% | 16% | -18% | 12.6% | 13% | -54% | 29.1% | 14% | -11% | 74% (active) | 19% | 19% | 72.5% (active)
COc1cccc(NC(=S)NC(Cc2ccccc2)c2ccccc2)c1 (stereo not given) | -7% | 88% (active) | 80.2% (active) | -10% | 88% (active) | 74.1% (active) | -7% | 90% (active) | 83.9% (active) | 19% | 88% (active) | 70% (active) | -2% | 90% (active) | 77.2% (active) | -7% | 88% (active) | 72.4% (active)
O=NNc1ncc(Sc2ccccc2)nc1Sc1ccccc1 | -14% | -8% | -0.45% | -11% | 13% | -24.9% | -3% | 20% | 45.5% | 3% | 11% | 15.5% | -13% | -11% | -9.1% | 4% | 12% | 71.8% (active)
COC1CCCCC1C(=O)C(C#N)C1CCCCC1C1CCCCC1 (stereo not given) | 4% | -2% | 96% (active) | 3% | -6% | 95.5% (active) | 7% | 7% | 97% (active) | -5% | 0% | 98.5% (active) | -3% | -3% | 96.7% (active) | 0% | 3% | 98.3% (active)
O=C(/C=C/c1ccccc1)CCN1CCN(CCC(=O)/C=C/c2ccccc2)CC1 | 36% | 100% (active) | 99.2% (active) | 56% | 100% (active) | 99.5% (active) | 40% | 57% | 99.4% (active) | 88% (active) | 100% (active) | 99.4% (active) | 36% | 99% (active) | 99.4% (active) | 78% (active) | 100% (active) | 99.5% (active)
OCC(O)C(O)C(O)C(O)c1cnn(-c2ccccc2)n1 (stereo not given) | 3% | -4% | 10.8% | -8% | -24% | 3.45% | 3% | -5% | 15.2% | -4% | -2% | 14.2% | -3% | 2% | -1.3% | -7% | -2% | 18.9%
CCCCCCCCCCCCNCc1ccc(Cl)c(Cl)c1 | 72% (active) | 96% (active) | 99.8% (active) | 91% (active) | 98% (active) | 99.7% (active) | 89% (active) | 98% (active) | 99.8% (active) | 58% | 90% (active) | 99.6% (active) | 76% (active) | 96% (active) | 97% (active) | 87% (active) | 96% (active) | 99.7% (active)
CC(C)(C)c1ccc(-n2c3nc(=O)n(-c4ccccc4C(F)(F)F)c(=O)c-3cc3ccccc32)cc1 | 13% | 96% (active) | 59.1% | 3% | 99% (active) | 50% | 10% | 98% (active) | 61.1% | 13% | 97% (active) | 60.5% | 8% | 98% (active) | 47.1% | 15% | 98% (active) | 65.6%
N#C/C(=C\C(Cl)=C/c1ccccc1)C(N)=S | 68% | 97% (active) | 50.1% | 45% | 99% (active) | 40.5% | 91% (active) | 98% (active) | 43.2% | 16% | 95% (active) | 98% (active) | 79% (active) | 98% (active) | 99% (active) | 86% (active) | 98% (active) | 40.4%
c1ccc(-c2n[nH]c3c4ccccc4c4ccccc4c23)cc1 | 19% | 92% (active) | 93.8% (active) | 16% | 98% (active) | 95% (active) | 34% | 97% (active) | 94.2% (active) | 5% | 94% (active) | 93.4% (active) | 13% | 95% (active) | 95% (active) | 62% | 96% (active) | 95% (active)
O=C(c1ccc(Cl)cc1)c1ccc([N+](=O)[O-])cc1 | 13% | -4% | 5.35% | -4% | 1% | -16.4% | 4% | -14% | 4.6% | -3% | 1% | -2.2% | 3% | 31% | 74.5% (active) | -3% | 7% | 8.05%
CC(=O)Oc1cc2c(=O)oc3c(OC(C)=O)c(OC(C)=O)c(OC(C)=O)c4c(=O)oc(c1OC(C)=O)c2c34 | 40% | 58% | 89.5% (active) | 41% | 48% | 76.6% (active) | 37% | 61% | 87.2% (active) | 20% | 40% | 73.8% (active) | 45% | 71% (active) | 88.3% (active) | 39% | 45% | 88.2% (active)
Cc1ccc(NC(=O)Oc2ccc(C(C)(C)C)cc2Br)cc1NC(=O)Oc1ccc(C(C)(C)C)cc1Br | 8% | 26% | 40.1% | -4% | 13% | 60% | 3% | 14% | 49.7% | 2% | 11% | 19.9% | 0% | 28% | 28.4% | 4% | 53% | 79.2% (active)
O=S(=O)(NC(=S)Nc1ccccc1)c1ccc(Br)cc1 | -4% | 24% | 42.9% | -3% | 50% | 47.1% | 7% | 53% | 37.5% | -1% | 2% | 79.5% (active) | -3% | 42% | 67.8% | 21% | 68% | 65.8%
C/C(=N\O)c1ccc2c3c(ccc([N+](=O)[O-])c13)CC2 | -2% | 9% | 13.2% | -9% | 7% | 29.2% | -9% | -2% | -6.4% | 0% | -5% | 34.9% | 0% | 7% | 85.2% (active) | 8% | 30% | 88.5% (active)
COc1ccc(C(c2cc3c(cc2O)OCO3)N2CCOCC2)c(OC)c1OC (stereo not given) | 4% | 96% (active) | 95.5% (active) | 4% | 97% (active) | 99.6% (active) | 0% | 74% (active) | 62.9% | -6% | 63% | 24.4% | 0% | 87% (active) | 98.7% (active) | 2% | 63% | 83% (active)
O=C([O-])c1ccccc1[I+]c1ccc(C2CCCCC2)cc1 | 3% | 45% | 85.2% (active) | 2% | 67% | 79.6% (active) | 22% | 50% | 89.8% (active) | 3% | 47% | 73.2% (active) | 0% | 45% | 71.8% (active) | 32% | 85% (active) | 89.9% (active)
OCCOc1ccc2ccccc2c1-c1c(OCCOc2ccc3ccccc3c2-c2c(OCCO)ccc3ccccc23)ccc2ccccc12 | 0% | 22% | 36.1% | -3% | 13% | 21.5% | 1% | 29% | 36.9% | 6% | 33% | 11.7% | -2% | 14% | 24.6% | 3% | 27% | 26.4%
